Bioassay records as filed in PubChem.
HTT cytoprotect = Huntington cell model cytoprotection by ATP luminescence. PC12 HTT-Q103 induced, cytoprotection, ATP luminescence, 40 h. Potency, µM (series often up to 56.4 µM), for the others: cytoprotection (ATP increase), actives largely listed as activators. 0.14% of 230,000 active; note: potency is the fitted concentration of half-maximal effect; % of control where 0% means no effect; nearly all actives have a fitted effect of over 45% in size
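Cells were plated at 1500 per well in phenol red-free DMEM with 5% equine and 5% calf serum. Tebufenozide (100 nM final) and compounds were added, then ATPlite reagent, and luminescence was read.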
ALDH1A1 block = ALDH1A1 (human) enzyme inhibition; P00352; Purified ALDH1A1, NADH fluorescence, propionaldehyde substrate; Potency, µM (top dose mostly 75.3 µM), for inactives: at the highest dose activity, negative = inhibition, usual class: inhibitors; 7.3% of 220,000 active; AID 1030; active = well fitted inhibition curve with a large enough effect, not every such curve was filed as active; inconclusive = small, poorly fitted or top-dose-only effect, or another doubt; inactive = no such curve, though single readings can be large or run the other way;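 note: potency is the fitted concentration of half-maximal effect; plate controls were no enzyme wells and a reference inhibitor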
Target sequence (P00352 whole entry, looked up): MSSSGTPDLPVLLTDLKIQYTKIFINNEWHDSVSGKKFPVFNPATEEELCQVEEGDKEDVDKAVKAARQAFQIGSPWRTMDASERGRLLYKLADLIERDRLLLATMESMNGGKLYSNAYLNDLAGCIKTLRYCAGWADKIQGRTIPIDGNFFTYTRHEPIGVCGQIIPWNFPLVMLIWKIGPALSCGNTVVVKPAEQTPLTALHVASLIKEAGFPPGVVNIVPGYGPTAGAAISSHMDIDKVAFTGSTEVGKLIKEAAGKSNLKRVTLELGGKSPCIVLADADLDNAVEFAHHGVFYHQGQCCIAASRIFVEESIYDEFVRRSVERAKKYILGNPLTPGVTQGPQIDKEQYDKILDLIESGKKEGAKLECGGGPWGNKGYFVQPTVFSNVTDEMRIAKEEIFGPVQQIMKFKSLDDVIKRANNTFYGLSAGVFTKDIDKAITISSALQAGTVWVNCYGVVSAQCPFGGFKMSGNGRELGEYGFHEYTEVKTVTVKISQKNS
HTT aggregate = inhibitors of mutant huntingtin aggregate formation in PC12 cells. PC12 HttQ103-GFP aggregates, Acumen cytometry, 40 h. Potency, µM (doses to about 46.1 µM), for inactives: at the top dose activity change, negative = inhibition, most hits filed as inhibitors. 1.1% of 220,000 active; note: potency is the fitted concentration of half-maximal effect; % is set by controls: 0 for no effect and ±100 for the full control effect; nearly all actives have a fitted effect of over 60% in size
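Huntingtin Q103 exon 1–GFP aggregates in induced PC12 cells (100 nM tebufenozide) were quantified by cytometry from lysates, with compounds dosed in titration.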
CBFb-RUNX1 inh = CBF-beta/RUNX1 interaction disruption | Q01196+Q13951 | AlphaScreen CBFb-His/RUNX1-biotin binding, biochemical | Potency, µM (doses to about 59.8 µM), for the others: at the top dose activity, negative = inhibition, actives largely listed as inhibitors | 230,000 tested, under 10 active | AID 1477; note: % of control where 0% means no effect
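Compounds were screened at multiple concentrations against a preformed CBF-beta(His)/RUNX1(biotin) complex (30 nM of each) for 15 min at room temperature, followed by 90 min with nickel and streptavidin beads and AlphaScreen reading.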
HPGD block = blocks human HPGD enzyme activity. purified HPGD, NADH fluorescence kinetic, PGE2 substrate. 4.3% of 150,000 active. AID 894. P15428. Potency, µM, inactives show top-dose activity change, negative = inhibition, hits mostly inhibitors; active = well fitted inhibition curve with a large enough effect, not every such curve was filed as active; inconclusive = small, poorly fitted or top-dose-only effect, or another doubt; inactive = no such curve, though single readings can be large or run the other way; note: potency is the fitted concentration of half-maximal effect; % is set by controls: 0 for no effect and ±100 for the full control effect
Target sequence (P15428 whole entry, looked up): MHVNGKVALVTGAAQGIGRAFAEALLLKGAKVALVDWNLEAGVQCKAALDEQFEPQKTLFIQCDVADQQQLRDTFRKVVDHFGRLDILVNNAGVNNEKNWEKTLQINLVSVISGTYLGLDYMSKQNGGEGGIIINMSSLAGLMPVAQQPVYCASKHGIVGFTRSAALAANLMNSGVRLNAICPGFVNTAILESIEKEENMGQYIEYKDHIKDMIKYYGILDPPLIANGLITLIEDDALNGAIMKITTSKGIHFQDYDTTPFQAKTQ
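20 nM HPGD preincubated 15 min at room temperature with compound in 50 mM Tris-HCl pH 8, 0.01% Tween 20. Started with 1 mM NAD+ and 30 uM prostaglandin E2; NADH fluorescence (360/450 nm) read 5 times over 30-s intervals, last minus first.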
PNC assembly inh = inhibitors of perinucleolar compartment assembly. PC3M PTB-GFP, PNC prevalence imaging, 16 h; stronger effect = lower value. activity change (PNC), negative = inhibition, % at 10 µM. 3.1% of 140,000 active. AID 2417;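 active = readout at or below -70, meaning at least 70% loss of cells showing the perinucleolar compartment, a nuclear body marking cancer cells; inconclusive = readout between -30 and a set limit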;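 note: plate controls were DMSO wells for no effect and camptothecin positive control wells for full effect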
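PC3M cells stably expressing PTB-GFP, 750–1000 cells/well, treated 16 h at 37 °C with compound (23 nl of library stock), in duplicate. After paraformaldehyde fixation and Hoechst stain, imaged at 20x; PNC prevalence scored by image analysis.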
Active calls of the source: *; u = inconclusive; x = no result shown; [ ] = dose if it differs, or a comment. The list is not random: actives were taken first. Their share in the collection is about 11%. Unless noted, calls come from the whole dose curve; as a rule, active = well fitted curve in the direction sought with a large enough effect; inconclusive = small, poorly fitted or top-dose-only effect, or another doubt; inactive = no such curve, though single readings can be large; an effect the other way counts as inactive or inconclusive.

SMILES	HTT cytoprotect	ALDH1A1 block	HTT aggregate	CBFb-RUNX1 inh	HPGD block	PNC assembly inh
CCCCC/C=C\C/C=C\C=C\[C@@H](O)C/C=C\CCCC(=O)O	-25.0%	1.0%	x	-3.5%	-7.8%	x
CCCCC(CC(O)COCC(C)C)C(=O)NNC(=S)Nc1ccccc1 (centres undefined)	2.8%[10 µM]	10µM*	-13.4%	0.0%	-20.6%	u
N[C@@H](Cc1ccccc1)c1nnc2sc(SCc3ccccc3)nn12	22.2%	28.2µM*	9.4%	6.7%	28.2µM*	23.8
Cc1c(Cl)cccc1NC(=S)N1CCN(C(=O)C2CCCO2)CC1 (centres undefined)	44.1%[10 µM]	-1.9%	-6.7%	3.8%	x	u
Cc1cccc(CNc2ccnc(-c3ccc(C(=O)N(C)C)cc3)n2)c1	-11.6%	u	x	x	8.91µM*	x
O=C(O)/C=C/c1ccc2noc(-c3ccccc3)c2c1	-24.1%	u	3.98µM*	2.0%	x	x
CN(C)C(=O)NC(NC(=S)Nc1ccccc1)C(Cl)(Cl)Cl (centres undefined)	-0.8%	12.6µM*	10.1%	0.7%	x	x
COc1cccc(C(c2sc3ncnn3c2O)N2CC(C)OC(C)C2)c1 (centres undefined)	5.6%[10 µM]	0.355µM*	u	-1.6%	-9.7%	7.1
COc1ccc(OCCC(=O)OCC(=O)NC2CCCCCCC2)cc1	-7.1%	15.8µM*	5.1%	1.0%	x	x
COc1ccc(OCC(=O)OCC(=O)N2CC(=O)Nc3ccccc32)cc1	6.6%[10 µM]	5.0%	5.7%[9.22 µM]	16.5%	x	x
Nc1ncn([C@H]2O[C@@H](CO)[C@@H](O)[C@@H]2O)c(=O)n1	-43.9%[40.3 µM]	-3.3%[20.9 µM]	x	-18.7%[21.7 µM]	-0.5%	x
CN1CCO/C1=C(\C(Cl)=C(Cl)Cl)[N+](=O)[O-]	-20.4%	1.6%	27.4%	-9.9%	x	x
Cc1ccc(C(=O)CSc2nsc(C)c2C#N)cc1	11.2%[10 µM]	u	-20.6%	11.0%	22.4µM*	52.5
CCN(CC)C(=O)c1ccc2nc(-c3ccccc3)c(-c3ccccc3)nc2c1	5.9%[10 µM]	u	-3.5%	-3.4%	u	u
O=S(=O)(c1cccs1)N1CCN(c2ccc(O)cc2)CC1	-28.7%[10 µM]	x	-6.6%[9.22 µM]	-5.1%	x	x
COc1ccc(-n2c(SCC(=O)Nc3ccccc3)nnc2-c2ccc(NS(=O)(=O)c3ccc(C)cc3)cc2)cc1	9.2%[10 µM]	10.8%	u	-12.0%	-2.5%	29.3
CC(=O)Nc1ccc(-c2csc(N/N=C(/C)c3ccccc3)n2)cc1	-0.4%[10 µM]	x	7.9%[9.22 µM]	-13.5%	x	x
CCN(CC)C(=O)c1ccc(C)c(Br)c1	0.7%[0.074 µM]	7.5%	-16.4%	9.4%	17.8µM*	21.8
Cc1ccccc1OCCCCCNCCO	17.8%	u	-29.8%	8.3%	-3.3%	u
COCCNC(=O)c1cc2nc3c(c(C(F)(F)F)n2n1)CCc1ccccc1-3	-33.1%[10 µM]	-4.0%	-11.5%[9.22 µM]	-2.5%	x	x
O=C(Nc1ncnc2c1ncn2[C@@H]1O[C@@H]2COP(=O)(O)O[C@H]2[C@H]1O)c1ccccc1	x	x	x	17.4%	x	x
CCc1ccc(C(=O)/C=C/Nc2ccc(S(=O)(=O)Nc3onc(C)c3C)cc2)cc1	x	u	-10.5%	-5.1%	20µM*	6.1
Cn1nnc(NC(=S)NC(=O)c2cc3ccccc3o2)n1	11.0%[10 µM]	x	6.7%[9.22 µM]	8.4%	x	x
C=CCC1(C)OC=Cc2nc3cc(Cl)c(Cl)cc3nc21 (centres undefined)	-16.0%[10 µM]	u	x	-0.9%[13.1 µM]	x	x
COc1ccc(C2=NO[C@@H]3C(=O)N(c4cccc(C)c4C)C(=O)[C@H]23)cc1OC	4.1%	4.8%	-3.2%	-2.2%	0.0%	24.1
SMILES	HTT cytoprotect	ALDH1A1 block	HTT aggregate	CBFb-RUNX1 inh	HPGD block	PNC assembly inh
C/C(=N\NC(=O)c1csc(C)c1C)c1ccc(C)s1	x	3.0%	-12.0%	0.5%	14.1µM*	23.2
COCCNCC(=O)N1CCCCCC1	-21.8%	3.98µM*	8.6%	-0.4%	x	x
Cc1ccc(C2c3sc(=O)[nH]c3SC3C4CC(C5C(=O)N(C(C)C(=O)O)C(=O)C45)C23)cc1 (centres undefined)	-10.4%[10 µM]	u	-5.7%	-3.6%	-1.9%	-89.9*
Cc1nc2c(sc3nc4c(cc32)COC(C)(C)C4)c(=O)n1CC(=O)NCc1ccco1	-118.3%	u	5.8%	2.6%	u	u
COc1ccc(CCNc2oc(-c3ccco3)nc2C#N)cc1	-24.9%[0.074 µM]	u	8.4%	-9.6%	u	-100.0*
Nc1cc(=O)[nH]c(SCC(=O)N2CCCCC2)n1	22.6%[10 µM]	-10.4%	0.3%[9.22 µM]	1.1%	x	x
CCCC(=O)c1ccc(-c2ccccc2)cc1	-2.8%[10 µM]	-2.5%	-10.7%	14.5%	7.08µM*	37.5
COc1ccc(NCc2nnc(SCC(=O)N3CCCc4ccccc43)o2)cc1	-9.3%[10 µM]	u	-1.0%	-18.5%	-0.6%	37.5
CCOC(=O)c1sc(NC(=O)CSc2ccccn2)c(C#N)c1C	-2.8%	25.1µM*	10.8%	-3.3%	0.7%	18.4
COc1ccc(C2CC3(CC(C)(C)NC(SC)=N3)Oc3cc(O)cc(C)c32)cc1 (centres undefined)	-19.4%[10 µM]	-9.5%	13.2%	3.9%	-13.0%	-26.3
Cc1ccc2[nH]c(C(=O)NN=C3CCCCC3)c(-c3ccccc3)c2c1	-84.0%[10 µM]	1.41µM*	u	3.5%	x	x
O[C@@H](C1=C/C(=C\c2ccncc2)c2ccccc21)c1ccncc1	-6.3%[10 µM]	-0.8%[13.5 µM]	x	x	-1.1%	x
Cn1c(Oc2ccc(F)cc2F)c(C=O)c2ccccc21	11.7%	u	u	-2.4%	x	x
Cc1ccc(NC(=O)CSCC(=O)Nc2ncc3c(n2)CC(c2ccco2)CC3=O)cc1 (centres undefined)	-0.5%[10 µM]	3.98µM*	-2.3%	-1.3%	2.4%	-85.1*
COc1ccc(C2=NN(CN3C(=O)C(=O)c4ccccc43)C(c3ccc(Br)cc3)C2)cc1 (centres undefined)	-3.9%	0.282µM*	-12.1%	-5.0%	-6.5%	-9.8
Oc1c(C=Nc2ccccc2)sc(=S)n1Cc1ccccc1	x	1.41µM*	x	-4.1%	x	x
O[C@@H]1CO[C@H]2C1OC[C@@H]2O (some centres undefined)	x	x	x	3.1%	x	x
Clc1cccc(-c2nn3c(Cn4cnc5ccccc54)nnc3s2)c1	-23.0%[0.074 µM]	10µM*	-3.3%	-17.3%	25.1µM*	u
Cc1ccc(C(=O)/C=C/C(=O)c2ccc(C)cc2)cc1	-20.2%[10 µM]	0.891µM*	u	-11.3%	x	x
COC(=O)C(Cc1c[nH]c2ccccc12)NC(=O)c1cc(-c2ccc(OC)c(OC)c2)oc1C (centres undefined)	-2.3%[10 µM]	28.2µM*	-2.7%	15.7%	31.6µM*	38.2
COc1ccc(CNC(=S)Nc2cc(OC)ccc2OC)cc1	29.0%[10 µM]	u	-8.5%	1.9%	-11.5%	42.3
COc1cccc(C(=O)Nc2ccc(C(=O)O)cc2)c1	-25.9%	-13.2%	2.0%	4.8%	x	18.6
